From PubChem BioAssay (NCATS)
Records with an inconclusive call do not appear. Values without a mark were called inactive. Calls of active or inactive are those of the source. The call rests on the fitted dose curve; in most records, active means well fitted inhibition curve with a large enough effect; inconclusive means small, poorly fitted or top-dose-only effect; inactive means flat fitted curve, though single readings scatter.

These compounds were tested against Calcium and integrin-binding protein 1 (Homo sapiens) (UniProt Q99828) (assay: Primary qHTS for Identification of Calcium Integrin Binding Protein 1 (CIB1) Competitor (AID 1508620; further: top concentration of the series differs between compounds)). Conditions: CIB1-GST / FITC-alphaIIb peptide fluorescence polarization; series mostly up to 114 µM; activity change, negative = inhibition: at the top concentration.
Summary of the method: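 Fluorescence polarization competition: GST-tagged CIB1 (1 uM final) preincubated with compound 15 min at room temperature, then FITC-labelled alphaIIb peptide (100 nM final) added. After 15 min at room temperature, polarization read at Ex 480/Em 540.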
On the % scale 0 is the no-effect control and ±100 the full control effect.

Sequence of Calcium and integrin-binding protein 1 (Homo sapiens) (Q99828 whole entry, looked up): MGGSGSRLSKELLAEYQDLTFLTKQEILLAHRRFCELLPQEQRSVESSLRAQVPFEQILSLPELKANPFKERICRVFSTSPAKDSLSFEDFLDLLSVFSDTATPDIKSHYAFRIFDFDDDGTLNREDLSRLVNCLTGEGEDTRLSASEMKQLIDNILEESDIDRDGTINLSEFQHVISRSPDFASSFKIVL

| SMILES | activity change, negative = inhibition | Potency |
| --- | --- | --- |
| COc1cccc(CNc2ccc(S(=O)(=O)Nc3cccc4ccncc34)cc2)c1O | 5.66% | – |
| Nc1ccccc1OC1=NS(=O)(=O)c2ccccc21 | -4.94% | – |
| O=c1c2[nH]c3cc(Br)sc3c2cnn1Cc1ccccc1F | 0.167% | – |
| Cc1cc(C)nc(NC(=S)N2CCN(c3cccc4[nH]ccc34)CC2)c1 | -7.09% | – |
| COc1cccc(C2c3c(ncn(-c4ccccc4C(C)(C)C)c3=N)Oc3ccc4ccccc4c32)c1 (centres undefined) | 7.01% | – |
| COC(=O)c1ccccc1NC(=O)c1ccc(C#N)cc1 | -2.51% | – |
| O=C(NCCc1nc2ccccc2n1CCCc1ccccc1)C1CCCCC1 | 3.45% | – |
| COc1cccc(NC(=O)C(OC(=O)CNC(=O)c2ccccc2)c2ccccc2)c1 (centres undefined) | -0.934% | – |
| N#Cc1nc(Nc2cccc(F)c2)nc(NC2CCCC2)n1 | 2.97% | – |
| O=S(=O)(c1ccc2c(c1)OCCO2)N1CCCN(S(=O)(=O)c2c(F)cccc2F)CC1 | 6.16% | – |
| FC(F)(F)c1ccc(CSc2nc3ncc(Br)cc3[nH]2)cc1 | 5.35% | – |
| O=S(=O)(Nc1ccccc1F)c1ccc(O)c2ncccc12 | -6.54% | – |
| O=S(=O)(Nc1nccs1)c1ccc(NCc2cccc(O)c2)cc1 | -10.5% | – |
| O=C(Cn1nc(-c2ccccc2)ccc1=O)NCCc1ccccc1 | -0.404% | – |
| Cc1cc2c(s1)c1cnn(Cc3ccc(S(C)(=O)=O)cc3)c(=O)c1n2C | 6.19% | – |
| Cc1ccc(NS(=O)(=O)c2cc3c(cc2NC(C)C)NC(=O)CC3)cc1C | 1.13% | – |
| Cc1ccc(NC(=O)CSc2nnc(-c3cccc([S+](=O)([O-])N4CCCC4)c3)n2-c2c(C)cccc2C)cc1 | 3.04% | – |
| C#CCOc1cccc(-c2nnc3n2N=C(c2ccc(OC)c(OCC(C)=O)c2)CS3)c1 | 6.05% | – |
| COc1cccc(C2c3c(ncn(-c4ccc(NC(C)=O)cc4)c3=N)Oc3ccc4ccccc4c32)c1 (centres undefined) | 8.37% | – |
| CC(C)(N)C(=O)Nc1ccc(Cl)cc1C(=O)c1ccc[nH]1 | -0.117% | – |

| SMILES | activity change, negative = inhibition | Potency |
| --- | --- | --- |
| Cc1ccccc1C(=O)n1ccc2cc(-c3nc(NC(=O)Cc4ccc5c(c4)OCO5)sc3C)ccc21 | 5.2% | – |
| c1nc(NCc2ccc3c(c2)OCO3)c2cc(-c3ccoc3)ccc2n1 | 9.37% | – |
| Cc1c(C(=O)OC[C@H]2CCCO2)[nH]c2c1C(=O)CC(c1ccco1)C2 (some centres undefined) | -17.8% | – |
| CONC(=O)C[C@@H](C#N)NC(=O)[C@@H]1CCCN1C(=O)[C@@H](NC(=O)c1ccc(N)c(Cl)c1)C(C)(C)C | 4.8% | – |
| NC(=O)N1CCN(c2nc(-c3ccc(Br)cc3)cs2)CC1 | 1.8% | – |
| O=C(Nc1cccc([S+](=O)([O-])Nc2ccccc2F)c1)c1ccccc1 | 1.8% | – |
| Cc1ccc2nc3sc(C(=O)N4CCN(C5CCN(C)CC5)CC4)cc3cc2c1 | -0.0408% | – |
| O=S1(=O)N=C(Oc2ccccc2Br)c2ccccc21 | -1.04% | – |
| COc1cccc(C2c3c(ncn(-c4ccncc4)c3=N)Oc3ccc4ccccc4c32)c1 (centres undefined) | 5.23% | – |
| O=S(=O)(Nc1nc(-c2ccccc2C(F)(F)F)nc2ccccc12)c1ccc(Br)cc1 | 6.69% | – |
| Cc1ccccc1C(=O)N1CCc2cc(-c3nc(NC(=O)Cc4ccc5c(c4)OCCO5)sc3C)ccc21 | 5.22% | – |
| CS(=O)(=O)c1ccc(C(=O)OCC#CCSc2nnc(-c3cccc4ccccc34)o2)cc1 | 4.63% | – |
| Cc1ccc(C2N=C(Nc3nc4ccccc4o3)NC3=C2C(=O)CCC3)cc1 (centres undefined) | -2.38% | – |
| CCC(=O)NC(c1ccco1)c1cc(Cl)c2cccnc2c1O (centres undefined) | -12.2% | – |
| O=S(=O)(c1ccc2c(c1)OCCO2)N1C[C@@H]2C[C@H]1CN2S(=O)(=O)c1c(F)cccc1F | -0.1% | – |
| N[C@@H](CCC(=O)O)C(=O)Nc1ccc(Cl)cc1C(=O)c1ccc[nH]1 | 5.16% | – |
| O=S(=O)(NCc1ccccc1)c1ccc(O)c2ncccc12 | -12.7% | – |
| COc1ccc(C2c3c(ncn(CCN4CCOCC4)c3=N)Oc3ccc4ccccc4c32)cc1 (centres undefined) | 9.45% | – |
| Cc1cccc(C(=O)NC2CCN(C#N)CC2)c1 | – | inactive |
